Our source for the sensor-assay potency score (higher = more potent) values is the OligoGym collection.
Also: reference of the scale not given here.

For the first assay, the target named is PLS1. Briefly: pooled miR-30 sensor sort-seq; sequence = guide strand. As to conditions: shRNA.
TTCCTTGCTCTCTCCTTCCAGT had a sensor-assay potency score (higher = more potent) of -0.4.

As for TAAATTTTCAGAAATAGTGAAT, the sensor-assay potency score (higher = more potent) is -0.578.

The sequence TTGTAGTTCTTCAAGCTCCTCC yielded a sensor-assay potency score (higher = more potent) of 0.438.

The target of the next assay is PLTP. The description is as above. The settings on record: shRNA.
Consider TACACCTTCAAGAACCAGTAGA, for which the sensor-assay potency score (higher = more potent) is -0.191.

For TTAAATTGGGTACAGCTTCAAA, the sensor-assay potency score (higher = more potent) is -1.22.

On to TTGGACACTTTCATCCGTCCAG, for which the sensor-assay potency score (higher = more potent) is -0.0718.

Sequence TACAGCTTCAAATCCCGTCTTC displayed a sensor-assay potency score (higher = more potent) of -0.171.

Consider TTCTTCTCAATCACCTCTCGCA, for which the sensor-assay potency score (higher = more potent) was -0.149.

For the sequence TTGAGCAGGACCGTCCCTGCGT, the sensor-assay potency score (higher = more potent) is -0.0816.

For TTGGAATAGATTCGGAACCTGC, the sensor-assay potency score (higher = more potent) is -0.704.

On to TTGAAGCATCAGCTCCTGCTGT, for which the sensor-assay potency score (higher = more potent) came to 0.293.

As for ATAGATTCGGAACCTGCGCAGG, the sensor-assay potency score (higher = more potent) was -1.18.

TCATACACCTTCTTGAAGGTTC registered a sensor-assay potency score (higher = more potent) of -0.197.

Sequence TCATACACCTTCAAGAACCAGT came in with a sensor-assay potency score (higher = more potent) of 0.217.

ACATTGGACACTTTCATCCGTC came in with a sensor-assay potency score (higher = more potent) of 0.0628.

The next assay concerns the target PLXNA3. The description is as above. As to conditions: shRNA.
Sequence TTGTGTGTCCGAGACAGTGAGC came in with a sensor-assay potency score (higher = more potent) of -0.941.

The sequence TACAAGGACAGCGTGTCTGAGG came in with a sensor-assay potency score (higher = more potent) of -0.523.

The sequence TAGAACTCTGAGTCTCCCGCGC yielded a sensor-assay potency score (higher = more potent) of -0.24.

The sequence TAGATCTCGGAGACCATCTTGC registered a sensor-assay potency score (higher = more potent) of -0.165.

Turning to TCACACTCGATCTTGGTGGTGA, the sensor-assay potency score (higher = more potent) turned out to be 0.265.

TTGTTGATGTTGTCCACGGGGG showed a sensor-assay potency score (higher = more potent) of -0.257.

Consider ATGTCGAACACGAACTGCGGGT, for which the sensor-assay potency score (higher = more potent) is -1.37.

TAGTAGGTAAAGGAGGAGCGGT came in with a sensor-assay potency score (higher = more potent) of -1.08.

As to TTGTAGTCGATCTGCTGACGGA, the sensor-assay potency score (higher = more potent) was -0.986.

In turn, ATCTCGGAGACCATCTTGCTGC came in with a sensor-assay potency score (higher = more potent) of -1.06.

As for TGTCTTGTAGTCGATCTGCTGA, the sensor-assay potency score (higher = more potent) is -0.0226.

TAGTCTATGAGCAGCAGCTTGT came in with a sensor-assay potency score (higher = more potent) of -0.951.

In the next assay the target is PM20D1. Described as above. The settings on record: shRNA.
For the sequence TTTCTCGTTGACTCCATGGATG, the sensor-assay potency score (higher = more potent) is -0.946.

On to TTGGACTGAGATTTTCTCGTTG, for which the sensor-assay potency score (higher = more potent) is 0.297.

Consider ATGACATTGAACTTGACCCCTG, for which the sensor-assay potency score (higher = more potent) is -0.759.

The sequence TACATTTGTTAAGTCAAGCCTG registered a sensor-assay potency score (higher = more potent) of 0.298.

As for TTGAATATGGTGAGTGCCGTGG, the sensor-assay potency score (higher = more potent) was -0.197.

For TTGGATAGTGAACAGGTGGCTA, the sensor-assay potency score (higher = more potent) is -0.715.

With TTGTCGTCCAGTGTGCCCCGAC, the sensor-assay potency score (higher = more potent) is -0.594.

With TTGGACTGTCTGTCCAGGGTGA, the sensor-assay potency score (higher = more potent) turned out to be 0.135.

TGACATTGAACTTGACCCCTGC registered a sensor-assay potency score (higher = more potent) of 0.0724.

In turn, TTTATGAATGTATTTTCCGAAC registered a sensor-assay potency score (higher = more potent) of -1.32.

The sequence AATACAGTCACCACTGTCCCGC registered a sensor-assay potency score (higher = more potent) of -0.75.

TTTCTCTCCATAAACCTGCTTA returned a sensor-assay potency score (higher = more potent) of 0.0874.
